# Structures can show the parent of a compound that is named as a salt. ± gives the standard error. The whole screen tested about 1,300 compounds, of which about 130 (10%) showed an effect of 50% or more. The entries come from a sample that favours strong results as a whole.
# Tested on: Trichoderma virens ATCC 9645
# Experiment: growth yield (OD600) with compound + IPBC relative to untreated control; higher = less growth inhibition
# Settings: compound concentration: 100 uM, IPBC concentration: 200 ng/ml
# How it was run: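 A biocide at 200 ng ml^−1 was co-applied to some wells, and library compounds were present in all test wells at 100 μM final. The wells held 100 μl of Trichoderma virens ATCC 9645 spores at 15,000 spores ml^−1 in potato dextrose broth, grown at 30 °C in 96-well plates, with OD600 read at 40 h and 72 h. Results are relative growth against the control without either agent, averaged across duplicate screens.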
SMILES,growth yield (40 h) [%],growth yield (72 h) [%]
Cc1cc2c(cc1S(N)(=O)=O)S(=O)(=O)CCC2 [Meticrane] + CCCCNC(=O)OCC#CI [3-iodo-2-propynyl butylcarbamate (IPBC)],91.8 ± 6.7,91.7 ± 3.8
Nc1nc2n[nH]nc2c(=O)[nH]1 [Azaguanine-8] + CCCCNC(=O)OCC#CI [3-iodo-2-propynyl butylcarbamate (IPBC)],7.47 ± 1.1,12.2 ± 0.21
N[C@@H]1C[C@H]1c1ccccc1 [Tranylcypromine hydrochloride] + CCCCNC(=O)OCC#CI [3-iodo-2-propynyl butylcarbamate (IPBC)],99.6 ± 1.8,104 ± 3.7
CC(=O)Oc1ccc(C(c2ccc(OC(C)=O)cc2)c2ccccn2)cc1 [Bisacodyl] + CCCCNC(=O)OCC#CI [3-iodo-2-propynyl butylcarbamate (IPBC)],76.2 ± 2.2,86.8 ± 2.1
O=C1CCc2ccc(OCCCCN3CCN(c4cccc(Cl)c4Cl)CC3)cc2N1 [Aripiprazole] + CCCCNC(=O)OCC#CI [3-iodo-2-propynyl butylcarbamate (IPBC)],81.8 ± 2.1,94.2 ± 1.5
Nc1nc2c(ncn2COC(CO)CO)c(=O)[nH]1 [Ganciclovir] + CCCCNC(=O)OCC#CI [3-iodo-2-propynyl butylcarbamate (IPBC)],99.9 ± 16,98.1 ± 10
NS(=O)(=O)c1cc(C(=O)O)cc(N2CCCC2)c1Oc1ccccc1 [Piretanide] + CCCCNC(=O)OCC#CI [3-iodo-2-propynyl butylcarbamate (IPBC)],98.3 ± 13,101 ± 6.5
CC(C)(C(=O)c1cccnc1)c1cccnc1 [Metyrapone] + CCCCNC(=O)OCC#CI [3-iodo-2-propynyl butylcarbamate (IPBC)],87.5 ± 1.4,87.68 ± 0.84
CN(C)c1ccc(O)c2c1C[C@H]1C[C@H]3[C@H](N(C)C)C(O)=C(C(N)=O)C(=O)[C@@]3(O)C(O)=C1C2=O [Minocycline hydrochloride] + CCCCNC(=O)OCC#CI [3-iodo-2-propynyl butylcarbamate (IPBC)],58.1 ± 2.2,84.6 ± 4.7
COc1ccc2c(c1)c(CC(=O)OCC(=O)O)c(C)n2C(=O)c1ccc(Cl)cc1 [Acemetacin] + CCCCNC(=O)OCC#CI [3-iodo-2-propynyl butylcarbamate (IPBC)],74.18 ± 0.16,84.11 ± 0.21
N=C(N)N1CCc2ccccc2C1 [Debrisoquin sulfate] + CCCCNC(=O)OCC#CI [3-iodo-2-propynyl butylcarbamate (IPBC)],92.3 ± 15,96.9 ± 8
C/C(=C\C(=O)OCCCCCCCCC(=O)O)C[C@@H]1OC[C@H](C[C@@H]2O[C@H]2[C@@H](C)[C@H](C)O)[C@@H](O)[C@H]1O [Mupirocin] + CCCCNC(=O)OCC#CI [3-iodo-2-propynyl butylcarbamate (IPBC)],6.51 ± 1.4,43.4 ± 5.7
COc1ccc2cc([C@H](C)C(=O)O)ccc2c1 [(S)-Naproxen] + CCCCNC(=O)OCC#CI [3-iodo-2-propynyl butylcarbamate (IPBC)],61.3 ± 1.9,78.6 ± 1.1
COc1cnc(NS(=O)(=O)c2ccc(N)cc2)nc1 [Sulfameter] + CCCCNC(=O)OCC#CI [3-iodo-2-propynyl butylcarbamate (IPBC)],101 ± 7.5,101 ± 3.5
COc1ccc2cc(CCC(C)=O)ccc2c1 [Nabumetone] + CCCCNC(=O)OCC#CI [3-iodo-2-propynyl butylcarbamate (IPBC)],39.7 ± 1.6,67.1 ± 1.5
c1ccc2c(c1)Nc1ccccc1S2 [Phenothiazine] + CCCCNC(=O)OCC#CI [3-iodo-2-propynyl butylcarbamate (IPBC)],34.8 ± 2.7,51.3 ± 1.6
CCCCCCC[N+](CC)(CC)CCCCc1ccc(Cl)cc1 [Clofilium tosylate] + CCCCNC(=O)OCC#CI [3-iodo-2-propynyl butylcarbamate (IPBC)],13.5 ± 5.9,74.46 ± 0.42
C#C[C@]1(OC(C)=O)CC[C@H]2[C@@H]3CCC4=C[C@@H](OC(C)=O)CC[C@@H]4[C@H]3CC[C@@]21C [Ethynodiol diacetate] + CCCCNC(=O)OCC#CI [3-iodo-2-propynyl butylcarbamate (IPBC)],80.21 ± 0.16,92 ± 1.8
COc1ccc(OC)c(C(O)C(C)N)c1 (configuration not stated) [Methoxamine hydrochloride] + CCCCNC(=O)OCC#CI [3-iodo-2-propynyl butylcarbamate (IPBC)],87.4 ± 7.3,92.4 ± 5.3
CC1(C)O[C@@H]2C[C@H]3[C@@H]4CCC5=CC(=O)CC[C@]5(C)[C@@]4(F)[C@@H](O)C[C@]3(C)[C@]2(C(=O)CCl)O1 [Halcinonide] + CCCCNC(=O)OCC#CI [3-iodo-2-propynyl butylcarbamate (IPBC)],86.9 ± 1.1,91.77 ± 0.1
CC(C)(C#N)c1cc(Cn2cncn2)cc(C(C)(C)C#N)c1 [Anastrozole] + CCCCNC(=O)OCC#CI [3-iodo-2-propynyl butylcarbamate (IPBC)],105 ± 3.8,98.9 ± 2.2
O=C1Nc2ccc(Cl)cc2[C@@](C#CC2CC2)(C(F)(F)F)O1 [Efavirenz] + CCCCNC(=O)OCC#CI [3-iodo-2-propynyl butylcarbamate (IPBC)],39.4 ± 2.9,73.1 ± 8.1
COc1ccc2cc([C@@H](C)C(=O)O)ccc2c1 [(R) -Naproxen sodium salt] + CCCCNC(=O)OCC#CI [3-iodo-2-propynyl butylcarbamate (IPBC)],67.7 ± 2.2,81.5 ± 3.5
CC(=O)OCC(=O)[C@H]1CC[C@H]2[C@@H]3CC[C@H]4C[C@H](O)CC[C@]4(C)[C@H]3C(=O)C[C@]12C [Alfadolone acetate] + CCCCNC(=O)OCC#CI [3-iodo-2-propynyl butylcarbamate (IPBC)],90.1 ± 8.4,95.4 ± 2.9
COc1ccc(C(=O)N2CCCC2=O)cc1 [Aniracetam] + CCCCNC(=O)OCC#CI [3-iodo-2-propynyl butylcarbamate (IPBC)],83.7 ± 4.3,87.3 ± 3.1
Nc1nc2c(ncn2COCCO)c(=O)[nH]1 [Acyclovir] + CCCCNC(=O)OCC#CI [3-iodo-2-propynyl butylcarbamate (IPBC)],100 ± 3.5,101 ± 3.5

# — the supplement of paper PMC8007513
